Eight sequences from PMC7862700, “An all-to-all approach to the identification of sequence-specific readers for epigenetic DNA modifications on cytosine” can be followed below.

Holding throughout (experiment): DAPPL (digital affinity profiling via proximity ligation, sequencing); 10 mM Tris-HCl pH 7.5, 50 mM NaCl, 1 mM DTT, 4% glycerol, room temperature, 30 min; GST-TFs on glutathione beads, 16-mer random dsDNA library, 0.1% formaldehyde crosslink after washing; high values mean tight binding
Conditions in all cases: protein: recombinant; tags: N-terminal GST; dsDNA, one strand shown

For one test, the target named is T1, FLI1 (Homo sapiens, UniProt Q01543 1-452).
T1 sequence: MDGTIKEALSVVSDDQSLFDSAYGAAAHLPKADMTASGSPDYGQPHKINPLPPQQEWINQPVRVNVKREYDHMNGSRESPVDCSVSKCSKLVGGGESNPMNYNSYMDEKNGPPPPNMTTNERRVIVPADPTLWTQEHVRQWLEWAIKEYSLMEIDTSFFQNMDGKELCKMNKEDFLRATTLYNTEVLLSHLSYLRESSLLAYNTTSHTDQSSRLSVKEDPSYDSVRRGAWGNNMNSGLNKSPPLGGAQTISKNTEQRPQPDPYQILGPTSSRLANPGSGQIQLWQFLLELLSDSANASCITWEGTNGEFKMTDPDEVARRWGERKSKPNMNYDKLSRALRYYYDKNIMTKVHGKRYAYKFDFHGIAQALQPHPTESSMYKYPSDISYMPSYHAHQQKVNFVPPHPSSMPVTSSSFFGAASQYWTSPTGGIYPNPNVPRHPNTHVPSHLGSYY
In short, it runs like this:
(§1)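 Binding signal is defined as a hexamer's read frequency for one factor over its frequency for the tag-only sample. To obtain reads, GST-fused human transcription factors were expressed in yeast, captured on glutathione beads, barcoded with DNA and pooled with that sample. Pools met 200 nmole of a 16-mer random double-stranded DNA library in Tris/NaCl/DTT/glycerol buffer for 30 min at room temperature before washing, 0.1% formaldehyde crosslinking, proximity ligation (BsaI/T4 ligase, 1 h, 37 °C), PCR and Illumina NextSeq500 sequencing.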

Another test deals with T2, ELK1 (Homo sapiens, UniProt P19419 1-428).
T2 sequence: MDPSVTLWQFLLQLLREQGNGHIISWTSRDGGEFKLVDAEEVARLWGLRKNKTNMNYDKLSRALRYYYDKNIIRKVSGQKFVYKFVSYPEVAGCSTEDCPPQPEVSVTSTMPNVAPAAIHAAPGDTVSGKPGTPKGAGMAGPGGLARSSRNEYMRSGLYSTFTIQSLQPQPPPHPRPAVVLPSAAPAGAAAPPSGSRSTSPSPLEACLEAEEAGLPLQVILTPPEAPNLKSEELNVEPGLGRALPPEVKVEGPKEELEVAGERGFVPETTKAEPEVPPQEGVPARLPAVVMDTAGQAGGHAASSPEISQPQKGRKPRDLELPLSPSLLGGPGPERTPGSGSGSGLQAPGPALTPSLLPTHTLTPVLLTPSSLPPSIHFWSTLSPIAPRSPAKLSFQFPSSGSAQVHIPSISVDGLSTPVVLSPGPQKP
In short, it runs like this: as §1

Another test addresses T3, GABPA (Homo sapiens, UniProt Q06546 1-454).
T3 sequence: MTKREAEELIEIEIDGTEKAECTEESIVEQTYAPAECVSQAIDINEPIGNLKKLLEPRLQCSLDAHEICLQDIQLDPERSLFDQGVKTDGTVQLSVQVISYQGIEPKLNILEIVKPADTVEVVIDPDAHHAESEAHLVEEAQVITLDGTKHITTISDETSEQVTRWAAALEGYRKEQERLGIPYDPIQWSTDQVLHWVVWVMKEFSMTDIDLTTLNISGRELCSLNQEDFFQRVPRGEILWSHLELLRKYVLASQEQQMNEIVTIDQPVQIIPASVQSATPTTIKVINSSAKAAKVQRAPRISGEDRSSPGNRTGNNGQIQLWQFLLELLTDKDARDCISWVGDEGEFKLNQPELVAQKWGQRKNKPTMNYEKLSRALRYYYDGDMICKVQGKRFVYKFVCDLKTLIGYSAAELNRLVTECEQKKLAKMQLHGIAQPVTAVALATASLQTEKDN
In short, it runs like this: as §1

The next test concerns the target T4, ERG (Homo sapiens, UniProt P11308 1-479).
T4 sequence: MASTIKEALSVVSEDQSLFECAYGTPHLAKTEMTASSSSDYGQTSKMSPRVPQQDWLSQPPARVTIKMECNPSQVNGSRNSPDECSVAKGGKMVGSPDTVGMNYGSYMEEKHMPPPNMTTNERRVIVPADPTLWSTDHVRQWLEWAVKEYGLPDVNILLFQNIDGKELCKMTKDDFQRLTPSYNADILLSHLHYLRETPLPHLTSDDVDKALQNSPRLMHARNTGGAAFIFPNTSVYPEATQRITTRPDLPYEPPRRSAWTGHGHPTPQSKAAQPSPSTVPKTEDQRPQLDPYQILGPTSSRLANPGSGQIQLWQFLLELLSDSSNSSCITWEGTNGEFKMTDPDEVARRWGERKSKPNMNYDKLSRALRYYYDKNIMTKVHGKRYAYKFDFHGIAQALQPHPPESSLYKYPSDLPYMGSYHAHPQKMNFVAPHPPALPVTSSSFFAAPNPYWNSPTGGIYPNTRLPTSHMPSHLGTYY
An outline of the steps: as §1

A further test concerns the target ELF1 (Homo sapiens, UniProt P32519 1-619). An outline of the steps: as §1
A further test concerns the target T5, EHF (Homo sapiens, UniProt Q9NZC4 1-300).
T5 sequence: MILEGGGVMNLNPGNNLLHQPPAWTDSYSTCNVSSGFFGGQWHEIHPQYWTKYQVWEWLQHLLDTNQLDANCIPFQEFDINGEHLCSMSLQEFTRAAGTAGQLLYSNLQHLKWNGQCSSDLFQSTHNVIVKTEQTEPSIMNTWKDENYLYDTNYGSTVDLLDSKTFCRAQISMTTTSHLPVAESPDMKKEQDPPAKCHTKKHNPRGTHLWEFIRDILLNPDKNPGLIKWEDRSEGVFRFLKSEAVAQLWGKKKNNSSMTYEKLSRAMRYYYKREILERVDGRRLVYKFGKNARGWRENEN
An outline of the steps:
as §1

The target in test [1] is SPI1 (Homo sapiens, UniProt P17947 1-270). In short, it runs like this: as §1
The next test concerns the target SPIB (Homo sapiens, UniProt Q01892 1-262). In short, it runs like this: as §1
The next test has as its target T6, ELK3 (Homo sapiens, UniProt P41970 1-407).
T6 sequence: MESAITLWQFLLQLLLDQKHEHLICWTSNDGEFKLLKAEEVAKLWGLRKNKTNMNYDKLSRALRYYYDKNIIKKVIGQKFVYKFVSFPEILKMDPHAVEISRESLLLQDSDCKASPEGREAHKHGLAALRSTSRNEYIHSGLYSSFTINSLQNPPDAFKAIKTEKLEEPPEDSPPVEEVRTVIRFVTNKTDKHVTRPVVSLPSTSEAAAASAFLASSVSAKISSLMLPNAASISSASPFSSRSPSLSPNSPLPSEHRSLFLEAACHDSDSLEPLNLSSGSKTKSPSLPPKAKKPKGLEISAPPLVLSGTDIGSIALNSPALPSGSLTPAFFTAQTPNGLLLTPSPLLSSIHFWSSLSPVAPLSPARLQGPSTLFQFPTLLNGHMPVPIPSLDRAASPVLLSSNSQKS
In short, it runs like this:
as §1

Test [2] addresses SPI1 (Homo sapiens, UniProt P17947 1-270). An outline of the steps: as §1
This is another data set of the same source.

Chain of SPIB (Q01892 whole entry): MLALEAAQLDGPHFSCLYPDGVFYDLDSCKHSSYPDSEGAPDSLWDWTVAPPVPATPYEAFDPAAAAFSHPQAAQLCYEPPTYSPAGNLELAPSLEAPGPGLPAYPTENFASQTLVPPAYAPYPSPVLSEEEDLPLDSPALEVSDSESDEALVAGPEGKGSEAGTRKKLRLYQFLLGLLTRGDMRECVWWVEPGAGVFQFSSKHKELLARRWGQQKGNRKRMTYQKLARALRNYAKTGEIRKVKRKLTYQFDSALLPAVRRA
Chain of ELF1 (P32519 whole entry): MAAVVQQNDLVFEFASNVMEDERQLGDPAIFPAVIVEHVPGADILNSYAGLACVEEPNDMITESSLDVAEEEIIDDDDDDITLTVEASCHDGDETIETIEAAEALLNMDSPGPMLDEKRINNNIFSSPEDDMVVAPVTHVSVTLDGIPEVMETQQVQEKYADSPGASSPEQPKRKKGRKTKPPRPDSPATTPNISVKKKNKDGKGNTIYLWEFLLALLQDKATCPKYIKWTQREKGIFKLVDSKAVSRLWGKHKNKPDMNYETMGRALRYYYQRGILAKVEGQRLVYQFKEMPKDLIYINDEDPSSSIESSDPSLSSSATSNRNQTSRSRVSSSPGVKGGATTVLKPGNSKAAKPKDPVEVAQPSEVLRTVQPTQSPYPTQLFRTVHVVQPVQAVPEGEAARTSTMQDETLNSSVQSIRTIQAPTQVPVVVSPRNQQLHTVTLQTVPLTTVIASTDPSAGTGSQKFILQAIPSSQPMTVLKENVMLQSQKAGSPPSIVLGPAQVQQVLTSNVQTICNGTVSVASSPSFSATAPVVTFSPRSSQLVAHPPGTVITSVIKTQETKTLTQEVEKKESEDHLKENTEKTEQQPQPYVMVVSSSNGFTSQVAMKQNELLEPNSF

As for TTCATT, the binding signal with FLI1 was 1.25 fold enrichment (6-mer frequency, TF over GST control); with ELK1 it was 1.19 fold enrichment (6-mer frequency, TF over GST control); with GABPA, 1.16 fold enrichment (6-mer frequency, TF over GST control); with ERG, 1.2 fold enrichment (6-mer frequency, TF over GST control); with ELF1, 1.24 fold enrichment (6-mer frequency, TF over GST control); in the test with EHF, 1.21 fold enrichment (6-mer frequency, TF over GST control). Also, the binding signal is 1.21 fold enrichment (6-mer frequency, TF over GST control) in the test with SPI1 [1]; 1.22 fold enrichment (6-mer frequency, TF over GST control) in the test with SPIB; 1.23 fold enrichment (6-mer frequency, TF over GST control) with ELK3.

Regarding GCTCAC, the binding signal with FLI1 was 1.37 fold enrichment (6-mer frequency, TF over GST control); in the test with ELK1 it was 1.51 fold enrichment (6-mer frequency, TF over GST control); with GABPA, 1.65 fold enrichment (6-mer frequency, TF over GST control); with ERG, 1.51 fold enrichment (6-mer frequency, TF over GST control); with ELF1 it was 1.49 fold enrichment (6-mer frequency, TF over GST control); with EHF, 1.51 fold enrichment (6-mer frequency, TF over GST control). Also, the binding signal with SPI1 [1] is 1.41 fold enrichment (6-mer frequency, TF over GST control); with SPIB, 1.44 fold enrichment (6-mer frequency, TF over GST control); in the test with ELK3 it was 1.32 fold enrichment (6-mer frequency, TF over GST control).

With ATACCT, the binding signal with FLI1 was 1.13 fold enrichment (6-mer frequency, TF over GST control); in the test with ELK1 it was 1.18 fold enrichment (6-mer frequency, TF over GST control); with GABPA, 1.07 fold enrichment (6-mer frequency, TF over GST control); in the test with ERG, 1.05 fold enrichment (6-mer frequency, TF over GST control); in the test with ELF1 it was 1.13 fold enrichment (6-mer frequency, TF over GST control); with EHF it was 1.08 fold enrichment (6-mer frequency, TF over GST control). In addition, the binding signal with SPI1 [1] is 1.04 fold enrichment (6-mer frequency, TF over GST control); with SPIB, 1.1 fold enrichment (6-mer frequency, TF over GST control); in the test with ELK3, 1.08 fold enrichment (6-mer frequency, TF over GST control).

On to TTTATC, for which the binding signal with FLI1 was 1.25 fold enrichment (6-mer frequency, TF over GST control); with ELK1, 1.27 fold enrichment (6-mer frequency, TF over GST control); in the test with GABPA it was 1.25 fold enrichment (6-mer frequency, TF over GST control); in the test with ERG, 1.22 fold enrichment (6-mer frequency, TF over GST control); with ELF1, 1.21 fold enrichment (6-mer frequency, TF over GST control); in the test with EHF, 1.36 fold enrichment (6-mer frequency, TF over GST control). For the same sequence, the binding signal with SPI1 [1] is 1.26 fold enrichment (6-mer frequency, TF over GST control); with SPIB, 1.28 fold enrichment (6-mer frequency, TF over GST control); in the test with ELK3, 1.37 fold enrichment (6-mer frequency, TF over GST control).

For ACAATT, the binding signal with FLI1 was 1.33 fold enrichment (6-mer frequency, TF over GST control); with ELK1 it was 1.27 fold enrichment (6-mer frequency, TF over GST control); in the test with GABPA, 1.15 fold enrichment (6-mer frequency, TF over GST control); in the test with ERG it was 1.32 fold enrichment (6-mer frequency, TF over GST control); with ELF1, 1.32 fold enrichment (6-mer frequency, TF over GST control); with EHF, 1.23 fold enrichment (6-mer frequency, TF over GST control). The binding signal with SPI1 [1] was 1.23 fold enrichment (6-mer frequency, TF over GST control); with SPIB it was 1.2 fold enrichment (6-mer frequency, TF over GST control); in the test with ELK3, 1.25 fold enrichment (6-mer frequency, TF over GST control).

With ATATGC, the binding signal with FLI1 is 1.09 fold enrichment (6-mer frequency, TF over GST control); with ELK1, 1.15 fold enrichment (6-mer frequency, TF over GST control); with GABPA, 1.15 fold enrichment (6-mer frequency, TF over GST control); in the test with ERG, 1.13 fold enrichment (6-mer frequency, TF over GST control); with ELF1, 1.1 fold enrichment (6-mer frequency, TF over GST control); with EHF it was 1.08 fold enrichment (6-mer frequency, TF over GST control). For the same sequence, the binding signal was 1.16 fold enrichment (6-mer frequency, TF over GST control) with SPI1 [1]; 1.07 fold enrichment (6-mer frequency, TF over GST control) with SPIB; 1.05 fold enrichment (6-mer frequency, TF over GST control) with ELK3.

For GCTTCC, the binding signal with FLI1 is 3.32 fold enrichment (6-mer frequency, TF over GST control); with ELK1, 3.85 fold enrichment (6-mer frequency, TF over GST control); with GABPA, 3.27 fold enrichment (6-mer frequency, TF over GST control); in the test with ERG it was 4 fold enrichment (6-mer frequency, TF over GST control); in the test with ELF1, 3.21 fold enrichment (6-mer frequency, TF over GST control); with EHF it was 3.72 fold enrichment (6-mer frequency, TF over GST control). The binding signal in the test with SPI1 [2] is 3.73 fold enrichment (6-mer frequency, TF over GST control); with SPIB, 3.8 fold enrichment (6-mer frequency, TF over GST control); with ELK3 it was 4.31 fold enrichment (6-mer frequency, TF over GST control).

Consider ATCCGC, for which the binding signal with FLI1 was 1.82 fold enrichment (6-mer frequency, TF over GST control); with ELK1, 1.86 fold enrichment (6-mer frequency, TF over GST control); in the test with GABPA, 1.57 fold enrichment (6-mer frequency, TF over GST control); in the test with ERG, 1.93 fold enrichment (6-mer frequency, TF over GST control); with ELF1, 1.76 fold enrichment (6-mer frequency, TF over GST control); with EHF, 1.82 fold enrichment (6-mer frequency, TF over GST control). The binding signal in the test with SPI1 [1] is 1.74 fold enrichment (6-mer frequency, TF over GST control); with SPIB, 1.82 fold enrichment (6-mer frequency, TF over GST control); with ELK3 it was 2.04 fold enrichment (6-mer frequency, TF over GST control).
